Assay outcomes from PubChem.
PD-1 reverse act = reversal of PD-1 mediated T-cell inhibition. activation, % (test concentration not listed). primary human CD4 T cells, PD-L1 beads, CellTiter-Glo 96 h. 29,000 tested, under 10 active; call rule not given here
NOMO-1 viab = STK33 inhibitor candidate reducing NOMO-1 cell viability | NOMO-1 AML viability, CellTiter-Glo luminescence, 72 h | inhibition, % (test concentration not listed) | 37,000 compounds, 7.5% hits | AID 2330; in the data active = inhibition above about 80%; inconclusive = no clear call, values can overlap the other calls
STK33 inh = inhibitors of human STK33 kinase. inhibition, % at 12.5 µM. AID 2322. ADP-Glo luminescence, MBP substrate. 27,000 compounds, 0.44% hits; in the data active = inhibition above about 20%; inconclusive = no clear call, values can overlap the other calls
Target sequence (Q9BYT3 whole entry, looked up): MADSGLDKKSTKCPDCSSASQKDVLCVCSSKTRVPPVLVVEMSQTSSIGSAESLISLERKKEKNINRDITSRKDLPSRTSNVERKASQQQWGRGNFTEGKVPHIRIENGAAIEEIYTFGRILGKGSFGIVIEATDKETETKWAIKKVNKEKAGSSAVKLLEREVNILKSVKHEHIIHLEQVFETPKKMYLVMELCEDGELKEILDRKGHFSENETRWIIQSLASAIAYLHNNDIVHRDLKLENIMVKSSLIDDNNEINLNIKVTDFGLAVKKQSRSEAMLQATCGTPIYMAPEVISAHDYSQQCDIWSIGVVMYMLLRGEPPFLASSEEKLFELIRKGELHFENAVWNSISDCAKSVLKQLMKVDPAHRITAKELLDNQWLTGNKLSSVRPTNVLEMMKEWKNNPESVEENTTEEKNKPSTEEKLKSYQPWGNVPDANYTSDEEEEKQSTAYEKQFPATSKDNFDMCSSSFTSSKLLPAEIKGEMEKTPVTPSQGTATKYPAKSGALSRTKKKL
Large screens that a line does not name were inactive. The entries come from a sample that favours hits as a whole.

Cc1c(NC(=O)CN(c2cccc(Cl)c2Cl)S(C)(=O)=O)cccc1[N+](=O)[O-]	none
C[C@H](CO)N1C[C@H](C)[C@H](CN(C)C(=O)Nc2ccc(F)cc2)Oc2ccc(NC(=O)Nc3ccc(C(F)(F)F)cc3)cc2C1=O	NOMO-1 viab 112 (no result: STK33 inh)
C[C@@H]1CN([C@H](C)CO)C(=O)c2cc(NC(=O)Nc3ccc(C(F)(F)F)cc3)ccc2O[C@H]1CN(C)Cc1ccc(-c2ccccc2)cc1	NOMO-1 viab 126.2 (no result: STK33 inh)
COc1ccc(CCNC(=S)Nc2ccncc2)cc1OC	NOMO-1 viab 113
C[C@@H]1CN([C@@H](C)CO)C(=O)c2cc(NS(=O)(=O)c3ccccc3)ccc2O[C@@H]1CN(C)Cc1ccc(Cl)c(Cl)c1	NOMO-1 viab 103.3
C[C@@H]1CN([C@@H](C)CO)C(=O)Cc2cc(NC(=O)Nc3ccc(C(F)(F)F)cc3)ccc2O[C@@H]1CN(C)C(=O)Nc1ccccc1	NOMO-1 viab 112
Cc1ccc(OCC(O)Cn2cnc3ccccc32)cc1 (stereo not given)	none
Cc1ccccc1-c1nnc(SCC(=O)Nc2cc(C(F)(F)F)ccc2N2CCOCC2)o1	none
C[C@H](CO)N1C[C@H](C)[C@H](CN(C)S(=O)(=O)c2ccc(Cl)cc2)Oc2c(NC(=O)c3nc4ccccc4s3)cccc2C1=O	NOMO-1 viab 92.7 (no result: STK33 inh)
COc1ccc(CN(C)C[C@@H]2Oc3c(NC(=O)Nc4ccc(OC)cc4)cccc3C(=O)N([C@H](C)CO)C[C@@H]2C)cc1	none (no result: PD-1 reverse act, STK33 inh)
COc1ccc(S(=O)(=O)Nc2ccc3c(c2)C(=O)N([C@@H](C)CO)C[C@H](C)[C@@H](CN(C)Cc2ccc(C(=O)Nc4ccccc4N)cc2)O3)cc1	none (no result: STK33 inh)
COc1ccc(CN(C)C[C@H]2Oc3c(NC(=O)Nc4ccc(OC)cc4)cccc3C(=O)N([C@H](C)CO)C[C@@H]2C)cc1	none (no result: STK33 inh)
Cc1cc(OCC(=O)Nc2cccnc2)cc(C)c1Cl	none (no result: PD-1 reverse act)
COc1cc2c(cc1NC(=O)CN(C)S(=O)(=O)c1ccc(C)cc1)oc1ccccc12	none
C[C@@H]1CN([C@@H](C)CO)C(=O)c2cccc(NC(=O)Nc3ccc(C(F)(F)F)cc3)c2O[C@H]1CN(C)Cc1ccccc1	NOMO-1 viab 103.0 (no result: STK33 inh)
O=C(CSc1nnc(-c2cccc3ccccc23)o1)Nc1cccc(F)c1	none
C[C@H]1CN([C@@H](C)CO)C(=O)c2cccc(NC(=O)c3ccc(-c4nccs4)cc3)c2O[C@H]1CN(C)Cc1ccc(-c2ccccc2)cc1	none (no result: STK33 inh)
CC1(C)CC[C@]2(C(=O)O[C@@H]3O[C@H](CO)[C@@H](O)[C@H](O)[C@H]3O)CC[C@]3(C)C(=CCC4[C@@]5(C)CC[C@@H](O[C@@H]6O[C@H](C(=O)O)[C@@H](O[C@@H]7OC[C@@H](O)[C@H](O)[C@H]7O)[C@H](O[C@@H]7OC[C@](O)(CO)[C@H]7O)[C@H]6O)C(C)(C)C5CC[C@]43C)C2C1 (stereo not given in full)	none
COc1cc(CCc2cc(OC)c(C)cc2OC)c(OC)cc1C	none (no result: STK33 inh)
CCc1cc(C(c2ccc(Cl)cc2)N2CCN(CCO)CC2)c(NC(=O)c2ccccc2)s1 (stereo not given)	NOMO-1 viab 117 (no result: STK33 inh)
COc1ccc(-c2csc3ncn(CC(=O)Nc4sc5c(c4C#N)CCC5)c(=O)c23)cc1OC	none
CC(C)NC(=O)Nc1ccc2c(c1)CC(=O)N([C@@H](C)CO)C[C@@H](C)[C@@H](CN(C)Cc1ccc(C(F)(F)F)cc1)O2	none
CC(O)c1nc2ccccc2n1CCOc1ccc(F)cc1 (stereo not given)	none (no result: PD-1 reverse act)
Cc1ccc(NC(=O)C(C)Sc2nccc(C)n2)cc1 (stereo not given)	none
COc1ccc(-c2coc3c(OC)c(OC)ccc3c2=O)cc1	none
Cc1cccc(NC(c2ccccc2C)c2ccc3ccc(C)nc3c2O)n1 (stereo not given)	NOMO-1 viab 121
CCCCC/C=C\C/C=C\CCCCCCCC(=O)OC(CO)COP(=O)(O)OCC[N+](C)(C)C (stereo not given)	none (no result: PD-1 reverse act, NOMO-1 viab)
O=C(CCCN1C(=O)c2cccc3cccc(c23)C1=O)Nc1ccccc1Br	none (no result: PD-1 reverse act)
C[C@@H]1CN([C@@H](C)CO)C(=O)c2cc(NS(=O)(=O)c3ccc(Cl)cc3)ccc2O[C@H]1CN(C)Cc1ccc(C(=O)Nc2ccccc2N)cc1	NOMO-1 viab inconclusive (no result: STK33 inh)
C[C@@H]1CN([C@H](C)CO)C(=O)c2cccc(NC(=O)Nc3ccccc3)c2O[C@@H]1CN(C)Cc1ccc(C(F)(F)F)cc1	none (no result: STK33 inh)
C[C@@H]1CN([C@H](C)CO)C(=O)c2cccc(NC(=O)CCCCCC(=O)Nc3ccccc3N)c2O[C@@H]1CN(C)Cc1ccc(C(F)(F)F)cc1	NOMO-1 viab 114.6 (no result: STK33 inh)
C[C@@H]1CN([C@H](C)CO)C(=O)c2cccc(NC(=O)c3ccc(-c4nccs4)cc3)c2O[C@H]1CN(C)Cc1ccc(-c2ccccc2)cc1	none (no result: STK33 inh)
C[C@@H]1CN([C@H](C)CO)C(=O)Cc2cc(NC(=O)Nc3ccc4c(c3)OCO4)ccc2O[C@H]1CN(C)S(=O)(=O)c1ccc(F)cc1	none
C[C@@H]1CN([C@H](C)CO)C(=O)c2cccc(NC(=O)Nc3cccc4ccccc34)c2O[C@@H]1CN(C)Cc1ccc(C(F)(F)F)cc1	NOMO-1 viab 97.6 (no result: STK33 inh)
CCn1c(SCC(=O)N2CCc3ccccc32)nnc1-c1ccc([N+](=O)[O-])cc1	none
C[C@@H]1CN([C@@H](C)CO)C(=O)c2cccc(NC(=O)Nc3ccc4c(c3)OCO4)c2O[C@H]1CN(C)C(=O)Nc1ccc2c(c1)OCO2	none (no result: PD-1 reverse act, STK33 inh)
C[C@H](CO)N1C[C@H](C)[C@H](CN(C)Cc2ccc(-c3ccccc3)cc2)Oc2ccc(NC(=O)Cc3cn(C)c4ccccc34)cc2C1=O	NOMO-1 viab 85
Cn1c(SCC(=O)c2ccccc2)nnc1-c1cc2ccccc2o1	none (no result: PD-1 reverse act)
c1ccc(CNc2nc3ccccc3n2CCN2CCCCC2)nc1	none
O=c1c(O)c(-c2ccc(O)c(O)c2)oc2cc(O)cc(O)c12	STK33 inh 38.3
COc1ccc([Si](C)(C)[C@@H]2[C@@H](CCO)O[C@]3(C(=O)N(Cc4ccc(N5CCOC5=O)cc4)c4ccccc43)[C@H]2C)cc1	STK33 inh 20 (no result: PD-1 reverse act, NOMO-1 viab)
COc1ccc(-n2c(C)nnc2SCC(=O)Nc2ccc(F)c(Cl)c2)cc1	none (no result: PD-1 reverse act)
C[C@@H]1CN([C@@H](C)CO)C(=O)c2cccc(NS(=O)(=O)c3ccc(Cl)cc3)c2O[C@@H]1CN(C)C(=O)Nc1ccc(C(F)(F)F)cc1	NOMO-1 viab 121.1 (no result: STK33 inh)
COc1ccccc1NC(=O)c1ccc(OCC(=O)Nc2cc(Cl)cc(Cl)c2)cc1	NOMO-1 viab 86
S=c1nc(C23CC4CC(CC(C4)C2)C3)[nH][nH]1	none
C[C@@H]1CN([C@@H](C)CO)C(=O)c2cc(NC(=O)Nc3ccccc3)ccc2O[C@@H]1CN(C)Cc1ccc(C(=O)Nc2ccccc2N)cc1	NOMO-1 viab 111 (no result: STK33 inh)
O=c1c(O[C@@H]2OC[C@H](O)[C@H](O)[C@H]2O)c(-c2ccc(O)c(O)c2)oc2cc(O)cc(O)c12	none
C[C@@H]1CN([C@H](C)CO)C(=O)c2cc(NC(=O)NC3CCCCC3)ccc2O[C@@H]1CN(C)Cc1ccc2c(c1)OCO2	none (no result: STK33 inh)
O=C(CC1(O)C(=O)N(CCOc2ccccc2)c2ccccc21)c1ccc2c(c1)CCCC2 (stereo not given)	none
Cc1coc(C)c1C(=O)CC1(O)C(=O)N(CCc2ccccc2)c2ccccc21 (stereo not given)	none
COc1ccc(N(CC(=O)Nc2ccc(I)cc2)S(C)(=O)=O)cc1Cl	none
CCN(CC)C(=S)SC1=CCS(=O)(=O)C1	none (no result: STK33 inh)
COc1ccc(S(=O)(=O)Nc2ccc3c(c2)C(=O)N([C@H](C)CO)C[C@@H](C)[C@H](CN(C)Cc2ccc(C(=O)Nc4ccccc4N)cc2)O3)cc1	none (no result: STK33 inh)
C[C@@H]1CCCCO[C@@H](CN(C)Cc2ccncc2)[C@@H](C)CN([C@H](C)CO)C(=O)c2cc(NC(=O)Nc3ccc(C(F)(F)F)cc3)ccc2O1	none (no result: PD-1 reverse act)
C[C@@H]1CCCCO[C@H](CN(C)Cc2ccc3c(c2)OCO3)[C@@H](C)CN([C@H](C)CO)C(=O)c2cc(NS(=O)(=O)c3ccc(Cl)cc3)ccc2O1	NOMO-1 viab 87.2
C[C@@H]1CN([C@@H](C)CO)C(=O)c2cccc(NC(=O)Nc3ccccc3)c2O[C@H]1CN(C)Cc1ccc(C(F)(F)F)cc1	NOMO-1 viab 87.8 (no result: STK33 inh)
CCOc1ccc(OCC)c(S(=O)(=O)NC2CC(C)(C)NC(C)(C)C2)c1	none
